In PubChem BioAssay:
Activity calls are given as the source filed them.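 How the source made its calls, unless noted: active means mean z-score across replicates of 1.96 or higher in either the MELAS or the Rieske mutant cell line; inactive means the rest.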

Key:
[1] = modifiers of HSF1 nuclear foci, imaging, Selleck Cancer Library (AID 1347162; in the data active means plate-normalised HSF1 focus index below about 0.46); settings: human cells, at 10 µM; SSMD: measured here: HSF1 foci SSMD mean; cell count: measured here: cell number; plate-normalised HSF1 focus index: stronger effect = lower value
[2] = phospholipid biosynthesis inhibitors in animal cells, primary screen, cell-based, LOPAC library, screen 4 (AID 1347384; call rule not given here); settings: phospholipid biosynthesis inhibition screen, at 10 µM
[3] = survival rescue of mitochondrial mutant cells in low glucose, primary screen, MELAS cybrids, Rieske KO mouse fibroblasts, CellTiter-Glo (AID 1508586);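 further: z relative to plate mean and SD of compound and empty wells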
[4] = viability rescue of complex I mutant cybrids, primary screen, cell-based, galactose medium, ATP luminescence (AID 1645843;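 active means z-score of at least 1.8 in each of two replicates, scored against plate mean and spread of sample wells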;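 further: positive z means more ATP and so rescue of galactose-driven cybrid death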); settings: complex I mutant cybrid cells, 72 h, stronger effect = higher value
[5] = circadian clock period modulators, cell-based, LOPAC library, luminescence reporter (AID 2774; call rule not given here;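 further: values are relative to mean of DMSO wells on each plate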); settings: circadian reporter cells, at 7 µM, actives lie on both sides
[6] = tested on: Hepatitis C virus NS3 helicase; assay: HCV NS3 helicase inhibitors, primary screen, biochemical, fluorescence polarization, LOPAC1280 library (AID 687035; in the data active means inhibition above about 37%); settings: Purified HCV NS3 helicase, Cy5-dT15 ssDNA binding fluorescence polarization; stronger effect = higher value; concentration not given here
[7] = Cy5 fluorescence quenching or enhancement artefacts, artefact control for HCV NS3 helicase inhibitor project, biochemical, LOPAC1280 (AID 687037; call rule not given here); settings: Cy5-DNA-NS3h complex fluorescence interference counterscreen
[8] = target: NAD(+) hydrolase SARM1 (Homo sapiens) (UniProt Q6SZW1); assay: SARM1 TIR NADase inhibitors, cell lysate, NAD-Glo luminescence (AID 1508614;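 active means compound whose remaining NAD level is above about 45 nM, limit read from the data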); settings: SAM-TIR HEK293T lysate NADase, at 1 µM, stronger effect = higher value
Sequence of NAD(+) hydrolase SARM1 (Homo sapiens) (Q6SZW1 whole entry, looked up): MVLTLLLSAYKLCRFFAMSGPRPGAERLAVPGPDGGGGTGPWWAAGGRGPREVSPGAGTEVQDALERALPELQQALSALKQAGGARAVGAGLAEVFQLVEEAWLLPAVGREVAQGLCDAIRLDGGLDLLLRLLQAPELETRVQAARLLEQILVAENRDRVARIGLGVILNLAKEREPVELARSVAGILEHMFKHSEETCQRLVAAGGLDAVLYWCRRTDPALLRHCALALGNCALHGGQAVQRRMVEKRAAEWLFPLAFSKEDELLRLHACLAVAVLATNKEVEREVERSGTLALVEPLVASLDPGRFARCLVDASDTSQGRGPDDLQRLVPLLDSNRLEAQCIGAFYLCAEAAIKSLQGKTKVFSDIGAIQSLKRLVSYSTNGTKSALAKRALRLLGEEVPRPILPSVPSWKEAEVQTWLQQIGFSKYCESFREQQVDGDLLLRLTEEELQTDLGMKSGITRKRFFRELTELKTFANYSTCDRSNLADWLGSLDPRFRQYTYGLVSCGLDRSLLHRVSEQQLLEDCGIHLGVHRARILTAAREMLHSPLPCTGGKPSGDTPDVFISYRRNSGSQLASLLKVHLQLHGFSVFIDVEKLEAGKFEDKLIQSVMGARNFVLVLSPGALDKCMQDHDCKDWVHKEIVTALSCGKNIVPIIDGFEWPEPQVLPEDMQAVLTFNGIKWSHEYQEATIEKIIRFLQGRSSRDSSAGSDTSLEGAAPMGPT

[9] = MELAS cybrid survival, CellTiter-Glo 48 h, stronger effect = higher value
[10] = Rieske KO mouse fibroblast survival, CellTiter-Glo 72 h

OC[C@H]1O[C@@H](n2cnc3c2NC=NC[C@H]3O)CC1O (stereo partly specified)
SSMD [1]: 3.2
cell count [1]: 7070
plate-normalised HSF1 focus index [1]: 1.17 (inactive)

N=c1ccn2c(n1)OC1C(O)[C@@H](CO)O[C@H]12 (stereo partly specified)
outcome [2]: inactive

COC(=O)c1ccc(O)c(NC(=O)COc2ccc(C34CC5CC(CC(C5)C3)C4)cc2)c1
SSMD [1]: -6.52
cell count [1]: 7200
plate-normalised HSF1 focus index [1]: 0.766 (inactive)

COCCN1C2=C(C(=O)c3ccccc3C2=O)N(Cc2cnccn2)C1C (stereo unspecified)
SSMD [1]: 2.27
cell count [1]: 6910
plate-normalised HSF1 focus index [1]: 1.13 (inactive)

CCOC(=O)c1ccc(C#Cc2ccc3c(c2)CC(C)(C)CS3)nc1
outcome [2]: inactive

Cc1nc(C#Cc2cccnc2)cs1
outcome [2]: inactive

C[C@H](CSC(=O)c1ccccc1)C(=O)N1C[C@@H](Sc2ccccc2)CC1C(=O)O (stereo partly specified)
outcome [2]: inactive

CC(C)CC(NP(=O)(O)O[C@@H]1O[C@@H](C)[C@H](O)[C@@H](O)[C@H]1O)C(=O)NC(Cc1c[nH]c2ccccc12)C(=O)O (stereo partly specified)
outcome [2]: inactive

C[N+]1(C)C2CC(OC(=O)[C@H](CO)c3ccccc3)CC1C1OC12 (stereo partly specified)
outcome [2]: inactive

O=C1N[C@H](CO)C(=O)N2CCN(C(=O)c3ccc(F)cc3)C[C@H]12
z-score [3, 9]: 1.91 (inactive)
z-score [3, 10]: -0.948
z-score [4]: -0.325 (inactive)

N[C@@H]1CCCCN(c2c(F)cc3c(=O)c(C(=O)O)cn(C4CC4)c3c2Cl)C1
z-score [3, 9]: 0.702 (inactive)
z-score [3, 10]: -0.618

CC[C@H]1OC(=O)C[C@@H](O)[C@H](C)[C@@H](O[C@@H]2O[C@H](C)[C@@H](O[C@H]3CC(C)(O)[C@@H](O)[C@H](C)O3)[C@H](N(C)C)[C@H]2O)[C@@H](CC=O)C[C@@H](C)C(=O)/C=C/C(C)=C/[C@@H]1CO[C@@H]1O[C@H](C)[C@@H](O)[C@@H](OC)[C@H]1OC (stereo partly specified)
z-score [3, 9]: 0.259 (inactive)
z-score [3, 10]: -0.21

C[C@H](Cc1cc2c(c(C(N)=O)c1)N(CCCO)CC2)NCCOc1ccccc1OCC(F)(F)F
z-score [3, 9]: -0.477 (inactive)
z-score [3, 10]: -0.901

CO[C@H]1/C=C/O[C@@]2(C)Oc3c(C)c(O)c4c(O)c(c(/C=N/N5CCN(C6CCCC6)CC5)c(O)c4c3C2=O)NC(=O)/C(C)=C\C=C\[C@H](C)[C@H](O)[C@@H](C)[C@@H](O)[C@@H](C)[C@H](OC(C)=O)[C@@H]1C
z-score [3, 9]: 0.699 (inactive)
z-score [3, 10]: 0.251

CCOc1ccccc1O[C@@H](c1ccccc1)[C@H]1CNCCO1
z-score [3, 9]: -0.0519 (inactive)
z-score [3, 10]: -0.0896

C[N+]1(C)[C@@H]2CC(OC(=O)C(CO)c3ccccc3)C[C@H]1[C@@H]1O[C@@H]12 (stereo partly specified)
z-score [3, 9]: -0.282 (inactive)
z-score [3, 10]: 0.781

N#CC(=C(\N)Sc1ccccc1N)/C(C#N)=C(/N)Sc1ccccc1N
period change [5]: -0.02 h (inactive)
inhibition [6]: -1% (inactive)
fluorescence ratio (interference) [7]: 1 (inactive)
outcome [2]: inactive
z-score [4]: -1.33 (inactive)

Nc1nc(NC2CC2)c2ncn([C@H]3C=C[C@@H](CO)C3)c2n1
z-score [3, 9]: 1.09 (inactive)
z-score [3, 10]: -0.0348
remaining NAD [8]: 10 nM (inactive)

CN(C)C(=O)N=NC(=O)N(C)C
inhibition [6]: -4% (inactive)
fluorescence ratio (interference) [7]: 1 (inactive)
outcome [2]: inactive

CC(=O)OCC(=O)[C@@]1(O)CC[C@H]2[C@@H]3CCC4=CC(=O)CC[C@]4(C)C3(F)[C@@H](O)C[C@@]21C (stereo partly specified)
z-score [3, 9]: -0.171 (inactive)
z-score [3, 10]: -0.231

COCCN1C(=O)N(C)C(=O)C12CCN(Cc1cnc(-c3ccccc3)s1)CC2
z-score [3, 9]: -0.0934 (inactive)
z-score [3, 10]: -0.895
z-score [4]: -0.285 (inactive)

C=Cc1c(C)c2cc3nc(cc4[nH]c(cc5nc(cc1[nH]2)C(C)=C5CCC(=O)O)c(CCC(=O)OC)c4C)[C@@]1(C)C3=CC=C(C(=O)OC)C1C(=O)OC (stereo partly specified)
z-score [3, 9]: 1.85 (inactive)
z-score [3, 10]: 1.33

CN1C[C@H](C(=O)N[C@]2(C)O[C@@]3(O)[C@@H]4CCCN4C(=O)[C@H](Cc4ccccc4)N3C2=O)CC2c3cccc4[nH]cc(c34)C[C@H]21 (mixture of isomers)
z-score [3, 9]: 0.0487 (inactive)
z-score [3, 10]: 0.764

CC1=C(CCN2CCC3(CC2)C(=O)N(C(C)C)C(=O)N3C)C(C)(C)CCC1
z-score [3, 9]: -0.0598 (inactive)
z-score [3, 10]: -0.31
z-score [4]: 1.89 (inactive)

Cc1cc(=O)c(C(=O)N[C@@H](C(=O)N[C@@H]2C(=O)N3C(C(=O)O)=C(CSc4nnnn4C)CS[C@H]23)c2ccc(O)cc2)c[nH]1
z-score [3, 9]: 0.177 (inactive)
z-score [3, 10]: -0.0348
remaining NAD [8]: 10 nM (inactive)

CCOC(=O)N1CCC(NC2CCc3c(c(C(=O)N(C)C)nn3Cc3ccccc3)C2)CC1 (stereo unspecified)
z-score [3, 9]: -0.0814 (inactive)
z-score [3, 10]: 0.468
z-score [4]: -0.835 (inactive)

COc1c(O[C@@H]2O[C@H](CO)[C@@H](O)[C@H](O)[C@H]2O)cc2c(c1OC)-c1ccc(SC)c(=O)cc1[C@@H](NC(C)=O)CC2
z-score [3, 9]: 0.122 (inactive)
z-score [3, 10]: 0.151
